From PubChem BioAssay AID1851 (National Center for Advancing Translational Sciences (NCATS), 2009)
The whole screen tested about 16,000 compounds, of which about 5,800 (36%) were called active. Inconclusive results (about 23%) are left out. The call rests on the fitted dose curve; in most records, active means well fitted curve in the direction sought with a large enough effect; inconclusive means small, poorly fitted or top-dose-only effect, or effect the other way; inactive means no such curve, though single readings can be large or run the other way. The list shows a part of the results. The source holds several records for some structures; these can differ, active in one and inactive in another.

biological target: Cytochrome P450 2C19 (Homo sapiens) (UniProt P33261); test: Cytochrome panel assay with activity outcomes; settings: recombinant CYP, pro-luciferin dealkylation, luminescence, p450-cyp2c19; series mostly up to 57.1 µM; activity, negative = inhibition: at the top concentration
Sequence (P33261 whole entry, looked up): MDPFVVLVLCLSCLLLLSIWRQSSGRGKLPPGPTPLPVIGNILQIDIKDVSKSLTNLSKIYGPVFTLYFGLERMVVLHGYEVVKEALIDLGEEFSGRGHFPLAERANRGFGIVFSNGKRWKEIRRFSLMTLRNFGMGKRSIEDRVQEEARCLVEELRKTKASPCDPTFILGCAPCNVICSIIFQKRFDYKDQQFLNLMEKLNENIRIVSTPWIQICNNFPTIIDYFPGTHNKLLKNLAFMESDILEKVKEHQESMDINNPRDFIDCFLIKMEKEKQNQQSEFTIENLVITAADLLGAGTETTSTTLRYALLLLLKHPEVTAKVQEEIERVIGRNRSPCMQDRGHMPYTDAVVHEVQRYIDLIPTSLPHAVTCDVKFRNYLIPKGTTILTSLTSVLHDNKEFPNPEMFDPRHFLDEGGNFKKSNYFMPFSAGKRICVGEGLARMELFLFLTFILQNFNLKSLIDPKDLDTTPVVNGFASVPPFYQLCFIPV
On the % scale 0 is the no-effect control and ±100 the full control effect.

SMILES	activity, negative = inhibition	AC50
O=C(NCc1ccco1)c1ccc2c(=O)n(-c3ccccc3)c(=S)[nH]c2c1	-24.2% (inactive)	–
N#CCCn1c(=O)c(-c2ccc(Cl)cc2)nc2cnc(N3CCOCC3)nc21	-3.89% (inactive)	–
Cc1ccc2nc(NC(=O)CSc3nc4c(c(=O)n3C)SC(C)C4)sc2c1 (centres undefined)	–	5.62 µM (active)
Cc1ccccc1-n1cnc2cc(NCc3cccs3)ccc21	–	2.51 µM (active)
COc1cccc(OC)c1OCCNC[C@@H]1COc2ccccc2O1	–	794 nM (active) and inactive
NC(=O)c1cc[n+](CC2=C(C(=O)[O-])N3C(=O)[C@@H](NC(=O)Cc4cccs4)[C@@H]3SC2)cc1	-11.8% [at 25.6 µM] (inactive)	–
COc1cc2nncc(SCc3ccc(Cl)c(Cl)c3)c2cc1OC	–	2.51 µM (active)
C=CCNCCCCOc1c(Cl)cc(C)cc1Br	–	8.91 µM (active)
CC1=CC(=O)c2ccccc2C1=O	–	2.51 µM (active)
CC(C)(C)NS(=O)(=O)c1ccc(NC(=O)c2cc(-c3ccccc3)nc3ccccc23)cc1	–	2.82 µM (active)
CC(C)C(=O)N1CCN(c2ccccc2NC(=O)c2cccc(Cl)c2)CC1	–	14.1 µM (active)
O=C(c1cc(C(F)(F)F)cc(C(F)(F)F)c1)N1CCC2(CCN(Cc3nccs3)CC2)CC1	-44.9% (inactive)	–
COc1cc(C2C(C(=O)OCCC#N)=C(C)NC3=C2S(=O)(=O)c2ccccc23)cc(OC)c1OC (centres undefined)	–	20 µM (active)
CCOc1ccc(-n2c(SCC(=O)Nc3ccccc3C)n[nH]c2=O)cc1	–	5.62 µM (active)
CC(C)NC(=O)N1CC[C@@]2(CCCN(C(=O)c3csnn3)C2)C1	26.7% (inactive)	–
COc1ncc2nc(-c3ccc(Cl)cc3)c(=O)n(-c3ccccc3)c2n1	-31.9% (inactive)	–
Cc1cnc(CNc2nc(-c3ccoc3)nc3ccccc23)cn1	-27.9% (inactive)	–
Cc1ccccc1NC(=O)c1cnc(Nc2nc3ccccc3s2)nc1C	-11.9% (inactive)	–
Cn1c(C[C@@H](O)c2nc3ccccc3n2C)nc2ccccc21	-23.7% [at 11.4 µM] (inactive)	–
CCCCN(C)CCCNC(=O)c1ccc(N2CCCC2=O)cc1	15.5% (inactive)	–
Nc1ccn([C@@H]2CC[C@H](CO)O2)c(=O)n1	5.48% [at 25.6 µM] (inactive)	–
CNc1ncncc1-c1ccccc1OC	-6.59% (inactive)	–
CC(C)(C)N1C(=O)[C@H]2[C@H]3[C@H](O)[C@H](O)C/C(=N/NC(=O)OCc4ccccc4)[C@H]3CC[C@@H]2C1=O	41% [at 11.4 µM] (inactive)	–
COc1ccc(S(=O)(=O)n2ccc(-c3cnc(-c4ccccc4)s3)n2)cc1	–	1.58 µM (active)
CO[C@@H]1COC(=O)C/C=C\[C@@H](C)COC(=O)[C@H](COCc2ccccc2)NC(=O)C/C=C\[C@H]1C	-16.4% [at 11.4 µM] (inactive)	–

SMILES	activity, negative = inhibition	AC50
CC(=O)OC[C@H]1O[C@@H](O/N=C(\C)CCN2CCCCc3nc(C)c(C)cc32)[C@H](OC(C)=O)[C@@H](OC(C)=O)[C@H]1OC(C)=O	-0.342% [at 11.4 µM] (inactive)	–
COC(=O)c1nn(-c2cccc(C(F)(F)F)c2)c(=O)cc1Sc1ccccn1	–	5.62 µM (active)
O=C(CSc1nccn1-c1ccccc1)c1ccc(Cl)cc1	–	0.447 µM (active)
COc1ccc(C2C(C(=O)N3CCN(C)CC3)c3ccccc3C(=O)N2C2CCCCC2)cc1 (centres undefined)	2.2% (inactive)	–
Cc1sc(NC(=O)c2ccco2)c(C(c2cccnc2)N2CCCC2)c1C (centres undefined)	–	11.2 µM (active)
N=c1nc(N)nc(N)n1-c1ccc(S(N)(=O)=O)cc1	36.5% [at 11.4 µM] (inactive)	–
COC(=O)c1cc(C#N)c(Oc2ccc(OC)cc2)nc1C	–	17.8 µM (active)
CC(=O)Nc1ccc(S(=O)(=O)NC(CC(=O)NCCCN2CCOCC2)C(C)C)cc1 (centres undefined)	–	inactive
O=C(c1cc(-c2ccco2)on1)N1CCOCC1	-29.1% (inactive)	–
Cc1ccc(C(C(=O)NC2CCCCC2)N2CCN(C(=O)c3ccco3)CC2)cc1 (centres undefined)	–	8.91 µM (active)
CCN1CCc2c(sc(NC(=S)NC(=O)c3ccccc3)c2C#N)C1	-59.3% (inactive)	–
CN(C)c1ncnc2c1ncn2CCn1cnc2c(N(C)C)ncnc21	27.8% [at 11.4 µM] (inactive)	–
Cc1cc2ccccc2c(=O)n1CC(=O)NCC(=O)N1CCCC1	-15.6% (inactive)	–
O=[N+]([O-])c1ccc(/C=N/N/C(=N/c2ccccn2)c2ccccn2)cc1	–	28.2 µM (active)
O=C1NC(c2ccccc2)=NC1(NS(=O)(=O)c1ccccc1)C(F)(F)F (centres undefined)	9.27% (inactive)	–
C[C@@]12C(=O)OC(=O)[C@@]1(C)[C@@H]1CC[C@@H]2O1	-37.1% (inactive)	–
CCn1c2ccccc2c2nnc(NCCCO)nc21	5.92% [at 11.4 µM] (inactive)	–
FC(F)(F)c1cc(-c2ccco2)nc(NCCc2ccccc2)n1	–	1.78 µM (active)
Cn1cccc1C(=O)N1CCC2(CC1)CCN(c1ccccn1)CC2	-35.1% (inactive)	–
O=C(CCN1CCN(c2ccccc2F)CC1)Nc1ccccc1F	–	4.47 µM (active)
Cc1cc(C)c2c(=O)[nH]c(SCC(=O)N(C)C)nc2n1	-0.173% (inactive)	–
CCN1CCC[C@@H]1CNC(=O)c1cc(S(N)(=O)=O)ccc1OC	-20.4% (inactive)	–
O=C(O)Cc1c[nH]c2ccc(O)cc12	36% (inactive)	–
Cc1ccccc1NC(=O)c1cccc2nc3ccccc3nc12	–	3.55 µM (active)
